# Laboratory results from PubChem BioAssay AID624202 (National Center for Advancing Translational Sciences (NCATS), 2012).
# The campaign covered roughly 380,000 compounds. About 4,000 (1.1%) were called active. Not shown: some 3% with an inconclusive outcome. Shown is part of a subset that was picked to be rich in actives. Values without a mark were called inactive. Calls follow the shape of the dose curve; as a rule, active = well fitted activation curve with a large enough effect; inconclusive = small, poorly fitted or top-dose-only effect; inactive = no such curve, though single readings can be large or run the other way.
# Assay: qHTS Assay to Identify Small Molecule Activators of BRCA1 Expression; also: nearly all actives have a fitted effect of over 80% in size
# Conditions: MCF7-BRCA1-FFLuc reporter, luminescence, 48 h; series mostly up to 46.1 µM; activation: at the top concentration
# Outline: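 Using MCF7 cells harboring a BRCA1 firefly luciferase reporter, plated 2 h before compound pinning, the screen measured luminescence after 48 h incubation. Responses were normalized to DMSO and 10 microM genistein, then fitted for concentration-effect.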
# Potency is read from the fitted curve at half-maximal effect.
Compound,activation [%],Potency
COc1ccccc1CNc1nccn(-c2ccc(F)cc2)c1=O,8.06,
C[N+]1(CC(=O)c2cccs2)CCOCC1,2.95,
S=C(c1ccc(-c2ccccc2)o1)N1CCCCC1,,3.98 µM (active)
C=CCNC(=O)c1cc(-c2ccccc2O)on1,,5.62 µM (active)
O=C(NC1=NCCS1)c1ccc(Cl)s1,,5.62 µM (active)
CCOc1ccc(C(O)Cn2c(=N)n(CCN3CCCCC3)c3ccccc32)cc1 (stereo not given),-32.1,
Cc1ccc2c(Cl)c(C(=O)NCCCn3ccnc3)sc2c1,-2.83,
ClC/C=C/C[n+]1ccccc1Cl,29.9,
CNCCCOc1cc2nc(N3CCCN(C)CC3)nc(NC3CCN(C)CC3)c2cc1OC,0.186,
CCN(CC)S(=O)(=O)c1ccc2c(c1)nc(CN(C)C(=O)Nc1ccc(Cl)cc1)n2C,2.05,
COC(=O)c1ccccc1NC(=O)Cn1c(=O)cc(C)c2c(C)nn(-c3cccc(Cl)c3C)c21,4.63,
O=C(Nc1cccc(F)c1)[C@@H]1CCCN1,-1.33,
O=C(c1[nH]ncc1-c1ccc(Cl)cc1)C1CO1 (stereo not given),-20,
CCc1ccc(OCCCn2c(CCCNC(=O)C3CCCCC3)nc3ccccc32)cc1,9.55,
O=C(c1cnn2ccccc12)N1CCc2ccccc21,,3.16 µM (active)
COc1ccc(C2=NN(C(C)=O)C(c3ccccc3)C2)cc1 (stereo not given),,11.2 µM (active)
CCc1nn(CCCC(=O)NCc2ccccc2OC)c(=O)c2cc3occc3n12,0.244,
Cc1ccc(Cl)cc1N1CCN(C(=O)CN2C(=O)COc3ccc(S(=O)(=O)N4CCOCC4)cc32)CC1,-21.5,
Cc1ccc2c(c1)N(CC(=O)NCC1CCCO1)C(=O)CO2 (stereo not given),10.8,
O=C(CN1CCCCCC1)Nc1ccc(Br)cc1[N+](=O)[O-],17.5,
CCCCCC(=O)Nc1ccc(-c2cn3cccnc3n2)cc1,26.8,
Cc1[nH]c2ccccc2c1SCC(=O)Nc1nccs1,79.8,
Fc1cccc(Cl)c1COc1ccc(-c2nnco2)cc1,36.9,
COC(=O)CC1Oc2ccccc2-n2cc(-c3ccccc3)nc21 (stereo not given),-3.85,
COc1ccccc1Cn1c(CO)nc2ccccc21,0,
COc1cccc(NC(=O)CN(C)C(C)C(=O)Nc2ccc(C#N)cc2)c1 (stereo not given),-16.1,
CC(=O)c1cccc(NC(=O)Nc2ccc(C)cc2)c1,,14.1 µM (active)
Cc1nn(Cc2ccc(Cl)cc2)c(Cl)c1/C=N/NC(=O)CNc1ccccc1F,23,
C/C(N)=C(/C#N)C(=O)COC(=O)c1cc(-c2cccc(Br)c2)nc2ccccc12,-68.3,
CC1=C(C(=O)OCc2ccc(C)cc2)C(c2ccccc2Cl)CC(=O)N1 (stereo not given),-3.29,
